Screens: PubChem, Broad Institute
aSyn 5UTR act: Activators working through SNCA 5'UTR binding (MLPCN); activity score, % (tested at 7.5 µM), hits read low; actives 7.1% (n = 300,000); alpha-synuclein 5'UTR reporter, activators screen; in the data active = activity score below about -60%
Starred values were filed as active, the others as inactive. Only a sample is shown.

How did Cc1cc(=O)oc2cc(OCc3ccccc3)ccc12 do in these assays?
aSyn 5UTR act: -129.8*

How did COc1ccccc1C(=O)NNC(=O)c1ccc(Cl)cc1 do in these assays?
aSyn 5UTR act: -70.3*

Results for Cc1occc1C(=O)N/N=C/c1ccccc1[N+](=O)[O-] ?
aSyn 5UTR act: -121.0*

Results for CCCC1CCc2c(sc(NC(=O)c3cccs3)c2C(N)=O)C1 (stereo not given) ?
aSyn 5UTR act: -99.0*

How did CCN(CC)c1ccc(/C=N/Nc2ccccc2)c(O)c1 do in these assays?
aSyn 5UTR act: -61.7*

How did CC1CCN(c2nc3ccc(C(=O)O)cc3s2)CC1 do in these assays?
aSyn 5UTR act: 106.0

How did Cc1csc(NC(=O)CSc2nnnn2C)n1 do in these assays?
aSyn 5UTR act: -67.7*

How did CCN(CC)C(=O)Oc1ccc2c(=O)c(-c3ccc(OC)cc3)coc2c1 do in these assays?
aSyn 5UTR act: -125.2*

Results for Cc1nc(Nc2nc(-c3ccccc3)cc(=O)[nH]2)nc2ccccc12 ?
aSyn 5UTR act: -119.8*

How did Cc1csc(NC(=O)Cc2ccccc2Cl)n1 do in these assays?
aSyn 5UTR act: -98.6*

How did COC(=O)c1sc(NC(=S)NC(=O)c2ccccc2)nc1C do in these assays?
aSyn 5UTR act: -198.2*

How did c1ccc(-n2cnc3cc(NCc4ccccn4)ccc32)cc1 do in these assays?
aSyn 5UTR act: -66.1*

Results for C/C(=N\NC(=O)c1ccco1)c1cc2ccccc2o1 ?
aSyn 5UTR act: -93.9*

How did Cc1ccc(C(=O)c2coc3ccc(O)cc23)cc1 do in these assays?
aSyn 5UTR act: -64.2*

How did O=C1Nc2ccccc2/C1=C/c1cnc(-c2ccccc2)[nH]1 do in these assays?
aSyn 5UTR act: -78.4*

How did Cc1ccc2nc(-c3ccc(N)cc3)sc2c1 do in these assays?
aSyn 5UTR act: 90.0

What do the screens show for `COc1ccc(NC(=O)c2ccccc2NC(=O)CSc2ccc(Cl)cc2)cc1`?
aSyn 5UTR act: -67.3*

How did COc1cccc(-c2ccc(C#N)c(OC(=O)c3c(Cl)cccc3Cl)n2)c1 do in these assays?
aSyn 5UTR act: -74.1*

How did Cc1ccc(/C=C2/CCc3c([nH]c4ccccc34)C2=O)cc1 do in these assays?
aSyn 5UTR act: -180.1*

Results for COc1ccc(C2C(=O)c3ccccc3C2=O)cc1 ?
aSyn 5UTR act: -82.7*

What do the screens show for `O=C(N/N=C\c1cccc(OC(=O)c2ccco2)c1)c1ccc2c(c1)OCO2`?
aSyn 5UTR act: -64.7*

Results for CC(C)Oc1ccc(C(=O)NCc2cccs2)cc1 ?
aSyn 5UTR act: -84.7*

How did Cc1ccc(C(=O)NC2CCCCC2)cc1 do in these assays?
aSyn 5UTR act: -94.2*

What do the screens show for `COc1ccc(N2C(=O)CC(Sc3nc(C)cc(C)c3C#N)C2=O)cc1` (stereo not given)?
aSyn 5UTR act: -86.9*

What do the screens show for `Cc1ccc(NC(=O)Nc2cccs2)nc1`?
aSyn 5UTR act: -168.3*

How did CCN(CC)CCNc1ccnc2cc(Cl)ccc12 do in these assays?
aSyn 5UTR act: -61.7*

Results for O=C(Nc1ccc2oc(-c3cccnc3)nc2c1)c1ccco1 ?
aSyn 5UTR act: -134.7*

How did CC(C)n1cnc2cc(NCc3ccco3)ccc21 do in these assays?
aSyn 5UTR act: -109.0*

How did O=c1c2ccccc2nnn1CSc1ccccc1F do in these assays?
aSyn 5UTR act: -98.4*

What do the screens show for `COc1ccc(C(=O)Nc2ccc(NC(=O)c3ccccc3OC)nc2)cc1`?
aSyn 5UTR act: -95.9*

Results for O=C(NCc1ccccc1)C1=C[C@@H](c2csc3ccccc23)C[C@@H](OCCCCO)O1 ?
aSyn 5UTR act: 94.9

What do the screens show for `CC(=O)c1cccc(OCc2cc(C(=O)N3C[C@H]4CC[C@H]3C4)no2)c1`?
aSyn 5UTR act: -134.0*

What do the screens show for `COc1ccccc1/C=C/C(=O)NC(=S)Nc1ccccn1`?
aSyn 5UTR act: -125.7*

How did COc1ccc(/C=N/N=C(\N)c2nonc2N)cc1 do in these assays?
aSyn 5UTR act: -111.0*

What do the screens show for `O=c1c(Cl)c(N2CCN(c3ccc(F)cc3)CC2)cnn1-c1nc2ccccc2s1`?
aSyn 5UTR act: -111.5*

What do the screens show for `COc1cccc(-c2nnn(CC(=O)N3CCCCC3)n2)c1`?
aSyn 5UTR act: -73.7*

Results for COc1cc(OC)nc(NC(=S)NC(=O)c2ccccc2)n1 ?
aSyn 5UTR act: -69.1*

How did O=C(N/N=C1\CCCc2ccccc21)c1cccc(Br)c1 do in these assays?
aSyn 5UTR act: -92.7*

Results for COc1ccc(/C=N/Nc2ccccn2)cc1OC ?
aSyn 5UTR act: -114.5*

Results for Oc1cccc(-c2nc3ccc4ccccc4c3c3c2CCC3)c1 ?
aSyn 5UTR act: -137.0*

What do the screens show for `c1ccc2oc(NC3=NCN(C4CCCCC4)CN3)nc2c1`?
aSyn 5UTR act: -173.7*

How did Cc1cn(CCC(=O)Nc2ccccc2N2CCOCC2)c2ccccc12 do in these assays?
aSyn 5UTR act: -105.9*

What do the screens show for `Cc1ccccc1C(=O)O/N=C/c1c(N2CCOCC2)n(C)c2ccccc12`?
aSyn 5UTR act: 86.5

What do the screens show for `Cc1ccccc1-c1nnn(Cc2ccc(F)cc2Cl)n1`?
aSyn 5UTR act: -86.3*

Results for O=c1[nH]c(/C=C/c2ccccn2)nc2ccccc12 ?
aSyn 5UTR act: -176.1*
